Assay outcomes: PubChem, several laboratories
Most compounds without a hit are left out; they make up all but 3.5% or so of the library.
BoNT-F LC inh: inhibitors of Botulinum neurotoxin F light chain protease. inhibition, % at 10 µM. Multiplex microsphere protease cleavage assay, flow cytometry. 360,000 compounds, 0.22% hits. AID 588497; in the data active = inhibition above about 35%, passing the limit was not always enough; inconclusive = no clear call, values can overlap the other calls; also: plate controls were buffer without enzyme for full effect and enzyme alone for no effect
BJeLR lethal: kills HRASV12-expressing BJeLR cells. BJeLR (HRASV12) viability, CellTiter-Glo ATP luminescence, 48 h. inhibition, % (no concentration beside the values). 300,000 compounds, 0.17% hits. AID 1554; in the data active = inhibition above about 50%; inconclusive = no clear call, values can overlap the other calls
Bead autofluor: flagged as autofluorescent in microsphere protease counterscreen | compound autofluorescence counterscreen, microsphere flow cytometry; stronger effect = higher value | fluorescence intensity (no concentration beside the values) | 360,000 compounds, 3.1% hits; in the data active = fluorescence intensity above about 16000; inconclusive = no clear call, values can overlap the other calls
Anthrax LF inh2: inhibitors of Bacillus anthracis lethal factor protease; P15917; multiplex microsphere protease cleavage assay, LF; inhibition, % at 10 µM; 360,000 compounds, 0.12% hits; AID 588501; also: plate controls were buffer without enzyme for full effect and enzyme alone for no effect
Target sequence (P15917 whole entry, looked up): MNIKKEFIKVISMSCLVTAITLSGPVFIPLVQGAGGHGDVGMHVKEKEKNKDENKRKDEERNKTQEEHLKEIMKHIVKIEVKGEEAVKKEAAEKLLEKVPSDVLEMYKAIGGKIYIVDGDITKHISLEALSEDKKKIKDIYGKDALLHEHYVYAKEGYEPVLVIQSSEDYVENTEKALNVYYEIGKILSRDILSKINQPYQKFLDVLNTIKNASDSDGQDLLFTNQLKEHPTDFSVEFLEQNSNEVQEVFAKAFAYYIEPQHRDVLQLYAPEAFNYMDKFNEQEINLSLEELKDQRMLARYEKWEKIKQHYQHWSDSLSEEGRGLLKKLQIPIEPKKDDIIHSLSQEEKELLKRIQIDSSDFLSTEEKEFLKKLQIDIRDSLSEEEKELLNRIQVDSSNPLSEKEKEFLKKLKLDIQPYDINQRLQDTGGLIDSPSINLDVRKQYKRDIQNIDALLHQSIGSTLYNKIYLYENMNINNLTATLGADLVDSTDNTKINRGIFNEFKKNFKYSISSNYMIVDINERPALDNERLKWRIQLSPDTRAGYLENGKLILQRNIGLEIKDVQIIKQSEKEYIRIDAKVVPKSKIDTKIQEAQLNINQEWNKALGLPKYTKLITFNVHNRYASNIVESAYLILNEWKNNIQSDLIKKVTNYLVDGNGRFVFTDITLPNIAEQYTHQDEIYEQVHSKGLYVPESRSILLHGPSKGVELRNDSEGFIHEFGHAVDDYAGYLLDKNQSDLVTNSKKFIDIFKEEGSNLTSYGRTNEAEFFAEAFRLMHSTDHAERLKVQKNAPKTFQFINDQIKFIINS
BoNT-A LC inh2: blocks Botulinum neurotoxin A light chain protease | 360,000 compounds, 0.17% hits | AID 588499 | multiplex microsphere protease substrate cleavage, flow cytometry | inhibition, % at 10 µM; also: plate controls were buffer without enzyme for full effect and enzyme alone for no effect
The depositor's hits bear a star; u = inconclusive; x = not tested or not shown. Rule as the data show it, unless noted: active = inhibition above about 30%; inconclusive = no clear call, values can overlap the other calls; inactive = below that.

SMILES | BoNT-F LC inh | BJeLR lethal | Bead autofluor | Anthrax LF inh2 | BoNT-A LC inh2
Cc1ccc2nc(NC(=O)CN(C)S(=O)(=O)c3ccc(Br)s3)sc2c1 | -1 | -8 | 2070 | -3 | 0
CCOC(=O)C1CCCN(C(=O)c2cn(C)c3ccc(S(=O)(=O)N4CCCC4)cc3c2=O)C1 (stereo not drawn) | 4 | x | 21667* | 0 | u
CCOc1ccc2nc(NC(=O)c3ccoc3C)sc2c1 | -8 | 81* | 3086 | -7 | -1
FC(F)(F)c1nnc2c(Sc3ccccc3)nc3ccccc3n12 | 2 | -14 | 5577 | -5 | 1
Cc1cccc(Cn2c(CN3CCN(Cc4ccccc4)CC3)nc3c2c(=O)[nH]c(=O)n3C)c1 | -15 | 8 | 5944 | 5 | -1
O=c1cc(-c2cccs2)oc2ccc(Cl)cc12 | 0 | -5 | 22409* | -1 | -1
COc1ccc(/C=C/C(=O)N(CC(C)C)CC(C)C)cc1Br | 3 | -2 | 21487* | -3 | u
COc1ccc(C(=O)Nc2ccccc2C(=O)Nc2ccccc2)cc1 | -6 | x | 3569 | -2 | 0
Cc1c(NC(=O)c2n[nH]c(=O)c3ccccc23)c(=O)n(-c2ccccc2)n1C | 4 | 7 | 21768* | -4 | 3
COc1ccccc1N1C(C)=CC(=C(C#N)c2nc3ccccc3s2)C=C1C | 25 | -6 | 3142 | 28 | 57*
Cn1c(COc2ccccc2O)[n+](C)c2ccccc21 | 4 | 8 | 2878 | -6 | 2
Nc1c(C(=O)NC2CCCC2)c2nc3ccccc3nc2n1N | -4 | -3 | 4248 | -4 | -1
Cn1c(SCc2ccccc2)nnc1-c1ccncc1 | -1 | 0 | 24601* | 3 | u
O=S(=O)(NCC1CCCO1)c1ccc(Cl)c(C(F)(F)F)c1 (stereo not drawn) | 4 | -6 | 21968* | -1 | u
Cc1cc(=O)n(C(C)Cc2ccccc2)n1C(C)Cc1ccccc1 (stereo not drawn) | 2 | x | 3733 | 5 | 0
Cc1nc(NCC2CCCO2)[nH]c(=O)c1CCC(C)C (stereo not drawn) | -7 | -2 | 3064 | 2 | 0
COc1ccc(C(C)(NC(C)=O)c2nc(-c3cccc(F)c3)cs2)cc1 (stereo not drawn) | -7 | x | 3675 | -11 | 0
Cc1cc(C(=O)NCc2cccs2)c(C)o1 | -1 | -1 | 19810* | -3 | 0
CCOC(=O)Cn1cc(C=C2C(=O)N(C)C(=O)N(C)C2=O)c2ccccc21 | 40* | -6 | 3338 | 22 | -1
Cc1ccc(NC(=O)CSc2nnc(-c3ccc(S(=O)(=O)N4CCCC4)cc3)o2)cc1C | 2 | x | 21954* | 0 | 2
CC(C(=O)N1CCN(Cc2ccc3c(c2)OCO3)CC1)c1ccc([N+](=O)[O-])cc1 (stereo not drawn) | 2 | -2 | 2762 | 1 | 1
CCc1nnc(NC(=O)C2CC(=O)N(c3ccc(C)cc3)C2)s1 (stereo not drawn) | 3 | 0 | 15517 | -2 | 1
COc1ccc(NC(=O)C2(C)CCN2Cc2ccc(OC(F)(F)F)cc2)cc1OC (stereo not drawn) | -8 | x | 3153 | -14 | -1
Cc1cc(F)ccc1-c1cc(C(=O)N2CCN(c3ccncc3)CC2)[nH]n1 | 1 | x | 3873 | -6 | 0
O=C(c1ccccc1)c1c2c(cc3sc4ccccc4[n+]13)-c1cccc3cccc-2c13 | -16 | x | 6966 | 2 | 73*
SMILES | BoNT-F LC inh | BJeLR lethal | Bead autofluor | Anthrax LF inh2 | BoNT-A LC inh2
CCc1ccc(NC(=O)N(C2CCCCC2)C(C)c2cccnc2)cc1 (stereo not drawn) | -2 | -1 | 20168* | 0 | -2
Cc1ccc(OCCSc2nnc(-c3ccncc3)n2C)cc1 | -7 | x | 22301* | 3 | 0
Fc1cccc(C2NC(=S)NC3=C2N2CCC3CC2)c1 (stereo not drawn) | -3 | 22 | 17015* | -4 | -2
CC1Cc2ccccc2N1CC(=O)Nc1ccc2c(c1)OCO2 (stereo not drawn) | 2 | 5 | 20865* | 8 | 11
O=C(CSc1nnc(Cc2ccccc2)o1)NCc1ccco1 | 1 | 1 | 21761* | -9 | 1
NC(=S)NNC(=O)c1ccccc1 | -4 | -4 | 24370* | -5 | -2
Cc1nn(CC(=O)Nc2ccc(S(N)(=O)=O)cc2)c(=O)c2ccccc12 | 2 | 6 | 3935 | 8 | -2
Cc1nn(-c2cc(C)c3ccccc3n2)c2c1CCC2 | 11 | 3 | 20384* | 0 | 6
COc1cc(OC)cc(C(=O)N(CN2CCCC2=O)c2ccccc2OC)c1 | -14 | 2 | 18589* | 0 | -6
S=c1[nH]nc(C2CCCCC2)n1/N=C/C(Cl)=C\c1ccccc1 | -2 | 18 | 2498 | -2 | 0
Cc1ccc(C)c(C(=O)COC(=O)c2ccccc2N2C(=O)C3C4CCC(C4)C3C2=O)c1 (stereo not drawn) | 0 | -5 | 20251* | -1 | u
COC(=O)c1ccc(COc2cccc(OC)c2)o1 | -3 | 4 | 22471* | -9 | 1
CC(CC1CC(C)(C)OC1=O)C(=O)Nc1nncs1 (stereo not drawn) | 11 | 16 | 20331* | -4 | u
Cc1ccc(NC(=O)CSc2nc3c(c(=O)[nH]2)CCC3)cc1C | -2 | -9 | 17130* | -2 | -2
CS(=O)(=O)N(CC(=O)Nc1cc(Cl)ccc1Cl)c1ccccc1 | -4 | 4 | 24006* | -2 | -2
CN(C)c1ccc(/C=N/NC(=O)c2ccccc2O)o1 | -8 | 6 | 1988 | 0 | 0
Cc1ccc(CS(=O)Cc2ccc(C(=O)N3CCN(C4CCCCC4)CC3)o2)cc1 (stereo not drawn) | 6 | 5 | 5678 | -4 | -1
Cn1nc(C(C)(C)C)cc1C(=O)N1CCCCC1c1cc(C(=O)Nc2ccccc2Cl)no1 (stereo not drawn) | 0 | x | 2892 | -4 | 1
Cc1ccc(-c2nnn(CC(=O)N(CC3CCCO3)C(C(=O)NC(C)(C)C)c3ccc(F)cc3)n2)o1 (stereo not drawn) | -2 | -7 | 22682* | -2 | u
CC(C)NC(=O)C1(C)CCCCN1Cc1ccc(OCc2ccccc2)cc1 (stereo not drawn) | -8 | x | 3287 | -12 | 0
O=C(c1ccccc1)c1ccc(C(=O)N2CCN(c3ccccc3O)CC2)cc1 | 1 | x | 3559 | -1 | 0
OCCN(Cc1ccccc1)Cc1ccc(C(F)(F)F)cc1 | 5 | -7 | 3168 | -5 | 0
CC(=O)NCCn1c(SCC(=O)c2ccccc2)nc2ccccc2c1=O | -5 | 3 | 23027* | 0 | -2
O=C(CC[C@H]1O[C@@H](n2ccc(=O)[nH]c2=O)[C@H](O)[C@@H]1O)N[C@H](Cc1ccccc1)C(=O)NCC1CCCO1 (stereo partly drawn) | 3 | x | 6016 | -8 | 0
CC(C)(C)c1ccc(-c2nc(C=O)c3ccccn23)cc1 | 21 | 3 | 18863* | 21 | u
CC(C)Cc1cc(C(=O)N2N=C(C(F)F)CC2(O)C(F)F)c2ccccc2n1 (stereo not drawn) | -12 | 0 | 22633* | 0 | -10
CCN1CCc2c(sc(NC(=O)c3cc4ccccc4cc3OC)c2C(N)=O)C1 | -2 | 60* | 7828 | 0 | 3
N#Cc1ccc(C(=O)N2CCCC(c3cc(C(=O)NCc4cccnc4)no3)C2)cc1 (stereo not drawn) | -31 | x | 3846 | -8 | -2
